# Source: PubChem
# Shn3 3UTR inh: inhibitors of Schnurri-3 3'UTR reporter in osteoblasts. Clone20 osteoblast Shn3 3'UTR firefly luciferase, 24 h. inhibition, % at 12.5 µM. 360,000 tested, 0.52% active;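 active = mean inhibition of at least 75% with every replicate also reaching 75%; inconclusive = mean inhibition at least 75% but some replicate below; inactive = mean inhibition below 75%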
# TWEAK-Fn14 inh: inhibitors of TWEAK-Fn14 interaction signaling; TWEAK-stimulated Fn14 reporter cells, luciferase luminescence, 8 h; inhibition, % at 10 µM; 360,000 tested, 2% active; AID 1159606; in the data active = inhibition above about 50%
# Peg3 promoter: reduces Peg3 promoter-driven luciferase expression in HeLa | HeLa PEG-Prom luciferase reporter, luminescence, overnight | inhibition, % at 20 µM | 360,000 tested, 1.7% active | AID 588405;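 active = inhibition of at least 50% at 20 µM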
# EBV LMP1 NFkB: inhibitors of Epstein-Barr LMP1-induced NF-kappaB reporter. LMP1-induced NF-kappaB luciferase reporter cells, luminescence. inhibition, % at 12.5 µM. 350,000 tested, 0.69% active. AID 504558; in the data active = inhibition above about 41%; inconclusive = no clear call, values can overlap the other calls
# MITF TRPM1 inh: reduces MITF-dependent TRPM1 promoter luciferase signal | SK-MEL-5 TRPM1 promoter luciferase, 24 h | AID 488899 | inhibition, % at 12.5 µM | 330,000 tested, 0.83% active;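 active = mean inhibition across replicates of 60% or more, whatever share of single replicates reaches that level; inconclusive = some that reach 60%, reason not given; inactive = mean inhibition across replicates below 60%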
# TROY signal inh: blocks TROY-dependent signaling in reporter cells; inhibition, % at 10 µM; 360,000 tested, 0.98% active; Q293 LMP1-TROYcd NF-kB luciferase reporter, 4 h; AID 1347056;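 active = compounds whose plate-normalised and pattern-corrected inhibition of the luciferase reporter signal at the single screening dose is 50% or more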
# A number is an active result; . = inactive; ? = inconclusive; / = no result given. Compounds with a hit are over-represented: about 4.1% of the library has one in this group of screens.
SMILES,Shn3 3UTR inh,TWEAK-Fn14 inh,Peg3 promoter,EBV LMP1 NFkB,MITF TRPM1 inh,TROY signal inh
COc1ccc(-c2csc(NC(=O)c3ccccc3NS(=O)(=O)c3ccc(F)c(F)c3)n2)cc1,.,74,.,?,77,69
O=C(/C=C/c1ccc(O)c([N+](=O)[O-])c1)c1ccc2ccccc2c1,.,.,.,?,.,.
CC(C)C[C@@H](CN1CCCC1CN1C(=S)NC[C@@H]1Cc1ccc(O)cc1)N1C[C@H](Cc2ccc(O)cc2)N(CC2CCCCC2)C1=S (some centres undefined),.,56,93,.,.,.
Cc1ccsc1C(=O)OCC(=O)c1cc(C)n(C)c1C,.,84,.,51,.,.
Cc1c(C(=O)Nc2ccccc2N2CCN(C)CC2)oc2ccc(F)cc12,.,.,.,.,.,.
COc1ccc(-c2nc(-c3ccc4c(c3)OCO4)[nH]c2-c2ccc(OC)cc2)cc1,.,56,.,.,.,.
CC(=O)Nc1ccc2nc(NC(=O)CN3CCOCC3)sc2c1,.,.,.,.,.,.
CCOc1ccc(S(=O)(=O)N2CCCC(C(=O)NC3CC3)C2)cc1Cl (centres undefined),.,.,.,.,.,.
CCC(=O)Nc1ccc(C(=O)OCc2ccc(Cl)c(Cl)c2)cc1,.,.,.,.,.,.
CCOc1ccc(S(=O)(=O)Nc2cc(SCC(=O)O)c(O)c3ccccc23)cc1,.,.,.,.,.,54
CCCc1c(C(=O)N/N=C/c2ccc(OCc3ccccc3)c(OC)c2)nnn1-c1nonc1N,.,.,.,.,.,.
COc1ccc(/C=C/C(=O)N2CCN(S(=O)(=O)c3ccccc3Br)CC2)cc1OC,.,.,.,.,.,.
CCOc1ccc(-c2nnc(N3CCCCC3)c3ccccc23)cc1,?,.,.,.,.,59
COc1ccc([C@H]2CC(=O)C=C(c3ccc4[nH]ccc4c3)C2)cc1OC,.,.,.,.,.,53
CN(C)CCCn1cnc2c(c1=N)C(c1ccccc1)c1ccc3ccccc3c1O2 (centres undefined),.,.,109,.,99,.
Cc1nnc(SCc2cnc(-c3ccc(C(C)C)cc3)s2)n1C,.,.,.,43,.,.
Cc1cc(C)nc(SCc2ccc(C(=O)N/N=C/c3cccc(O)c3O)cc2)n1,.,.,.,52,.,.
CC(C)CC(=O)Nc1ncc([N+](=O)[O-])s1,.,.,.,.,.,.
Cc1ccc(S(=O)(=O)N2[C@@H](c3ccc(Br)cc3)C(C(=O)O)=CC[C@H]2c2ccc(C(C)C)cc2)cc1,.,.,.,.,.,70
COc1ccc(-c2nnc(SCC(=O)NC3CC3)o2)cc1,.,.,.,.,.,.
O=C(CCCN1C(=O)/C(=C\c2ccco2)SC1=S)Nc1ccc2ccccc2c1,.,59,.,.,.,.
CC(=O)c1c(C)[nH]c(C(=O)COC(=O)COc2ccccc2F)c1C,.,.,.,.,.,.
COc1cc2c(c(NC(C)=O)c1)N(C(C)=O)CCC2,.,.,.,.,.,.
CCN(CC)c1ccc2c(c1)oc(=O)c1c(Cl)cc(=O)oc12,96.3,75.5,100.6,.,80.4,.
Cc1cc(C(=O)COC(=O)c2cc(O)c3ccccc3c2O)c(C)n1CC1CCCO1 (centres undefined),.,79,.,.,?,.
SMILES,Shn3 3UTR inh,TWEAK-Fn14 inh,Peg3 promoter,EBV LMP1 NFkB,MITF TRPM1 inh,TROY signal inh
Cc1cc(C(=O)NNC(=O)CCCCC(=O)NNC(=O)c2cc(C)[nH]n2)n[nH]1,.,.,.,.,.,.
N/C(=N\OC(=O)/C=C/c1ccccc1)c1ccccn1,.,56,.,.,.,.
Cc1occc1C(=O)N/N=C/c1ccc2c(c1)OCO2,.,64,.,.,.,.
CC(=O)c1c(C)[nH]c(C(=O)OCC(=O)NCc2cccs2)c1C,.,.,.,.,.,.
Cc1cc(C(=O)NC2CCCc3c2cnn3-c2ccc(C(C)(C)C)cc2)nn1C (centres undefined),.,61,.,.,.,.
O=C(/C=C/c1cn(-c2ccccc2)nc1-c1cccnc1)c1ccco1,.,80,.,.,.,.
COc1ccc(C(=O)/C=C/c2ccc(OC(=O)c3cc(OC)c(OC)c(OC)c3)cc2)cc1,.,.,.,.,.,.
CC(C)(C)[C@H]1COC(=O)CCC/C=C/C[C@H](CC(=O)N(CCO)Cc2ccccc2)C(=O)N1,.,.,.,.,.,.
CC(C)(C)C1CCC(OC(=O)c2ccncc2)CC1 (centres undefined),.,.,.,.,.,.
Cc1cc(Br)cn2c(Cc3ccccc3)c(-c3ccco3)nc12,.,85,.,/,/,.
CC(=O)c1ccc(NC(=O)c2ccc(C)c(S(=O)(=O)N3CCOCC3)c2)cc1,.,.,.,.,.,.
O=C(NNc1c2ccccc2nc2ccccc12)c1ccccc1O,.,.,.,.,.,54
N#C/C(=N\Nc1cccc([N+](=O)[O-])c1)C(=O)c1ccc(Br)cc1,.,52,.,.,.,.
CCCCCc1c(-c2ccccc2OC)ncn1CCc1ccccc1OC,/,52.3,/,/,/,56.1
Cc1ccc(CS(=O)(=O)c2ncc(Cl)c(C(=O)Nc3ccc(OC(F)F)cc3)n2)cc1,94.3,82.6,106.1,?,81.5,78.8
COc1ccc(C2=Nn3c(nnc3-c3ccccc3Cl)SC2)cc1OC1CCOC1 (centres undefined),.,.,.,.,.,.
Cc1ccc(-c2nc3cc(N)ccc3o2)cc1,.,70,.,.,.,.
CCOc1ccccc1N1CCN(C(=O)c2cc(S(=O)(=O)N3CCCCC3)ccc2C)CC1,.,.,.,.,.,.
CCN(C(=O)c1cc(OC)c(OC)c(OC)c1)C1CCCCC1,.,.,.,48,/,.
CN(C)c1nc(N)c([N+](=O)[O-])c(N2CCCCCC2)n1,.,.,.,/,.,.
Oc1cc(-c2cccnc2)cc2cccnc12,89,.,.,.,.,.
COc1cc(NS(=O)(=O)c2ccc(NC(=S)NC(=O)c3ccc(F)c(F)c3)cc2)nc(OC)n1,.,.,.,.,.,.
COc1ccc2c(Cl)c(C(=O)N/N=C/c3ccc4c(c3)OCO4)sc2c1,.,.,51,.,.,.
Cc1ccc(C)c(N2CCN(C(=O)c3cc4c(C)nc5ccccc5c4o3)CC2)c1,.,.,.,.,.,52
Cc1c(CCOC(=O)CC23CC4CC(CC(C4)C2)C3)sc[n+]1Cc1ccccc1,.,.,.,.,.,.
CC(C)C(=O)NC(c1ccccc1)c1cc([N+](=O)[O-])c2cccnc2c1O (centres undefined),.,.,.,.,.,.
